Test [1] can be described thus: Wnt pathway potentiators raising nuclear beta-catenin – imaging, WNT3A-conditioned medium, mouse C2C12, NPC library, primary screen (AID 1117326; in the data active = nuclear beta-catenin stimulation mostly above about 4.2%, no sharp cut-off; inactive = mostly below about 10%). Particulars: stronger effect = higher value.
A short description of test [2]: stimulators of insulin release from INS-1E, primary screen, cell-based, 5 mM glucose, NPC library (AID 1117329;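 active = compound raises insulin release from rat beta cells at 5 mM glucose, no numeric limit stated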). Particulars: rat INS-1E insulin secretion, at 10 µM, stronger effect = higher value.
Test [3] can be described thus: growth inhibition of GSK3B-pretreated HCT116 cells – cell-based, CellTiter-Glo, 0.2 to 20 µM (AID 1117336;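 active = compounds lowering colon cancer cell viability after pretreatment blocking the GSK3B kinase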). Particulars: HCT116 viability after GSK3B inhibitor, at 20 µM, stronger effect = higher value. On the technique in general: In ATP-based viability assays light output follows the ATP content of the culture.
Test [4] is described as follows: inhibition of endothelial tube formation, primary screen, imaging, VEGF stimulated, CD31 staining, tube area, NPC library (AID 1117340;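 active = compound that reduces growth-factor-driven endothelial tube area in a mixed cell culture, no cutoff stated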). The conditions noted are these: VEGF-stimulated ADSC/ECFC co-culture, at 10 µM, stronger effect = higher value.
Test [5] is described as follows: GLP1 release stimulators, primary, NCI-H716, NPC library (AID 1117341;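 active = compound raises GLP1 secretion from the human gut endocrine cells, with no numeric limit stated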). Particulars: NCI-H716 cells, at 10 µM, stronger effect = higher value.
The nature of test [6]: HCT116 colon cancer cell growth inhibition, primary screen, CellTiter-Glo luminescence, NPC library (AID 1117342;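 active = compounds that lower survival of HCT116 colon cancer cells in the luminescence readout, no numeric limit stated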). Particulars: at 20 µM (top of the series).
Test [7] in a line: reduced SW480 viability measured with CellTiter-Glo, NPC library, primary (AID 1117343;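 active = compounds that lower viability of the colon cancer cells in the luminescence readout, with no numeric limit stated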). Particulars: CellTiter-Glo luminescence; at 20 µM (top of the series).
The nature of test [8]: NPC library primary testing for decreased DLD-1 cell viability via CellTiter-Glo (AID 1117346;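 active = compounds that lower survival of DLD-1 colon cancer cells in the luminescence readout, no cutoff given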). The conditions noted are these: DLD-1 viability, CellTiter-Glo luminescence; at 20 µM (top of the series).
Test [9] addresses 6-phosphogluconate dehydrogenase, decarboxylating (Homo sapiens) (UniProt P52209). Kind of test: inhibition of human phosphogluconate dehydrogenase – biochemical, recombinant enzyme, NADPH absorbance, primary screen (AID 1159550;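 active = at least 20% inhibition of 6-phosphogluconate dehydrogenase activity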). The conditions noted are these: recombinant 6PGD, NADPH absorbance 341 nm; at 10 µM; stronger effect = higher value.
Test [10] is described as follows: EMT-state selective cytotoxicity in co-culture – imaging, PC-3E GFP, TEM4-18 mCherry, primary screen (AID 1345086;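 active = compounds killing one labelled cell type while sparing the other, by normalised counts and ratio limits, not self-fluorescent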;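 for all read-outs here: cells exposed to compound for 72 h before imaging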;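 for red/green cell ratio (normalised): normalised mesenchymal count divided by normalised epithelial count so high means epithelial killing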). Particulars: PC-3E GFP / TEM4-18 mCherry co-culture, imaging cell counts, at 1 µM; for red/green cell ratio (normalised): actives lie on both sides, counts scaled to control wells, 1 = unselective.
Test [11] in a line: viability loss with induced miR-34 in A549 – imaging, A549 dox-inducible miR-34, nuclei and caspase counts, primary screen (AID 1347080;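 active = compounds whose cell count with miR-34 switched on is under 0.7 times the count with it off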). The conditions noted are these: A549 miR-34 inducible, Hoechst nuclei count, 48 h.
Test [12] is described as follows: MELAS cybrid and Rieske KO viability enhancers – cell-based, MELAS cybrids, Rieske KO mouse fibroblasts, CellTiter-Glo, primary screen (AID 1508586;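 active = mean z-score across replicates of 1.96 or higher in either the MELAS or the Rieske mutant cell line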;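 note: z relative to plate mean and SD of compound and empty wells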). The conditions noted are these: low glucose.
For test [13], the target named is NAD(+) hydrolase SARM1 (Homo sapiens) (UniProt Q6SZW1). The test can be described thus: blocking NAD cleavage by SARM1 SAM-TIR – cell lysate, NAD-Glo luminescence (AID 1508614;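 active = compound whose remaining NAD level is above about 45 nM, limit read from the data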;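 note: higher remaining NAD means stronger inhibition of SARM1 NADase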). Particulars: SAM-TIR HEK293T lysate NADase, at 1 µM, stronger effect = higher value.
Another test relates to F380Y. The test can be described thus: BK channel mutant inhibitors and activators – cell-based, U2OS BacMam, thallium flux, beta subunits, selectivity assay, profiling panel (AID 1259406).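 Note: initial slope of Thallos dye fluorescence rise after thallium is added; log ratio against the mean of 0.3% DMSO vehicle wells on the same plate.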 Particulars: U2OS BacMam BK variants, at 30 µM.
For a further test, the system named is F380Y/beta1. The test is described as above. The conditions noted are these: U2OS BacMam BK variants, at 30 µM.
The subject of another test is F380Y/beta2Delta. The description is as above. The conditions noted are these: U2OS BacMam BK variants, at 30 µM.
The subject of the next test is F380Y/beta4. Described as above. The conditions noted are these: U2OS BacMam BK variants, at 30 µM.
Test [14] deals with Calcium-activated potassium channel subunit alpha-1 (Homo sapiens) + Leucine-rich repeat-containing protein 26 (Homo sapiens) (UniProt Q12791+Q2I0M4). The test is described as above. Particulars: U2OS BacMam BK variants, F380Y/Slo1WT/gamma1, at 30 µM.
The next test concerns R275C. The description is as above. Particulars: U2OS BacMam BK variants, at 30 µM.
Setting [15] is: measured here: epithelial PC-3E GFP cell survival.
The mark [16] stands for this setting: measured here: mesenchymal TEM4-18 mCherry cell survival.
[17] abbreviates: stronger effect = lower value, cell number ratio, induced over uninduced.
[18] abbreviates: measured here: relative caspase fold change +Dox/-Dox.
The mark [19] stands for this setting: measured here: total cells with miR-34 induction, stronger effect = lower value.
The mark [20] stands for this setting: measured here: total cells without miR-34 induction.
The mark [21] stands for this setting: MELAS cybrid survival, CellTiter-Glo 48 h, stronger effect = higher value.
Setting [22] is: Rieske KO mouse fibroblast survival, CellTiter-Glo 72 h.

Where “and” joins values, the source holds several entries; their conditions need not be identical. Equal values may be shown once. Calls of active or inactive are those of the source.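 Rule for the calls, unless noted: active = thallium flux through the channel raised or lowered by more than 3 SD from vehicle-only wells, actives on both sides; inactive = the rest.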

Sequence of NAD(+) hydrolase SARM1 (Homo sapiens) (Q6SZW1 whole entry, looked up): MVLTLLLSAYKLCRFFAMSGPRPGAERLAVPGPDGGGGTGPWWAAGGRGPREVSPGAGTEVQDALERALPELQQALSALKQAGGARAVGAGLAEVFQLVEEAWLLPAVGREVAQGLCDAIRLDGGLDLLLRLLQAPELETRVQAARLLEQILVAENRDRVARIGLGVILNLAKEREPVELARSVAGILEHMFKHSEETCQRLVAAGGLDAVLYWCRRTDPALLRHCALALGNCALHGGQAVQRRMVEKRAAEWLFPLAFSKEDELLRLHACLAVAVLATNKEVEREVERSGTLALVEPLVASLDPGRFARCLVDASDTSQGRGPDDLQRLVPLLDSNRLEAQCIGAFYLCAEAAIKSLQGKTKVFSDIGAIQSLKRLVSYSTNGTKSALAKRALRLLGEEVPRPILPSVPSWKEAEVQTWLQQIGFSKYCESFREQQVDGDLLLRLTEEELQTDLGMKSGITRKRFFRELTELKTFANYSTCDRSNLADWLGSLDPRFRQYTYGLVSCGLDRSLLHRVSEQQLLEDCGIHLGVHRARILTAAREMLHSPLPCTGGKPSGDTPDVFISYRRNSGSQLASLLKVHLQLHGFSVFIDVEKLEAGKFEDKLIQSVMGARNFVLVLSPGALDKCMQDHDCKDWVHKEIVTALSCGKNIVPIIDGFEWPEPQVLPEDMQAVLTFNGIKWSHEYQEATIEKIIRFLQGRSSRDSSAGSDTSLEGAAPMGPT
Sequence of Calcium-activated potassium channel subunit alpha-1 (Homo sapiens) + Leucine-rich repeat-containing protein 26 (Homo sapiens) (Q2I0M4 whole entry, looked up, one chain of several): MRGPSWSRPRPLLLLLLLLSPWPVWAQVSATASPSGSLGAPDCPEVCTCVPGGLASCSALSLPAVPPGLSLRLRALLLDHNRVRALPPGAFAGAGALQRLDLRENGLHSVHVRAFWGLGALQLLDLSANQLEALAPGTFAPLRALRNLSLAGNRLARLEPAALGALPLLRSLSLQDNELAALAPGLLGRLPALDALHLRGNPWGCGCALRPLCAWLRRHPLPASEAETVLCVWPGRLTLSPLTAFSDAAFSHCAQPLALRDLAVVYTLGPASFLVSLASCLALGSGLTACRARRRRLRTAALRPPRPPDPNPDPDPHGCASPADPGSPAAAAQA
Sequence of 6-phosphogluconate dehydrogenase, decarboxylating (Homo sapiens) (P52209 whole entry, looked up): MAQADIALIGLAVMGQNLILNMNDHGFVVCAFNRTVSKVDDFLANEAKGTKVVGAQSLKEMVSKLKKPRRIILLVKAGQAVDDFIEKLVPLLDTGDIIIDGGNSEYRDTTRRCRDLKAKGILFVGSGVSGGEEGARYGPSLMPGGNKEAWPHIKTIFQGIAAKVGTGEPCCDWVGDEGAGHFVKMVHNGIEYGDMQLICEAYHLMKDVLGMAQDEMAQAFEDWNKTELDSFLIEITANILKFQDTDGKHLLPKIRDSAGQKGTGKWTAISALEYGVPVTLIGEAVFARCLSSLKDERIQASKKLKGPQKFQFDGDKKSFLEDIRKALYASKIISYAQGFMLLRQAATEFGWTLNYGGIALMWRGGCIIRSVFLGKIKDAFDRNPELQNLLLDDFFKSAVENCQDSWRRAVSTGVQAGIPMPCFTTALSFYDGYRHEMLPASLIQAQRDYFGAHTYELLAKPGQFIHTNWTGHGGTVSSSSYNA

As usually defined, the inhibition is the change of the read-out against control, counted positive when it falls. For the compound `NCC(=O)CCC(=O)O`, the nuclear beta-catenin stimulation is 0.4% (inactive) in test [1] (at 10 µM) and -0.9% in test [1] (stimulation, at 2 µM). In test [2], the insulin secretion stimulation was 1.9% (inactive). Besides, the viability decrease in test [3] was 26.6% (inactive). Also, the tube area decrease in test [4] was -10.4% (inactive). Further, the GLP1 secretion stimulation in [5] is -1.4% (inactive). Moreover, the inhibition of viability in test [6] was 18.9% (inactive). The viability decrease (inhibition) is 19.8% (inactive) in test [7] and 1% (inactive) in test [8]. Moreover, the inhibition in test [9] is -28.8% (inactive). Also, the red/green cell ratio (normalised) in test [10] was 1.08 (inactive). Moreover, the normalised cell number stood at 1.3 in test [10] (setting [15]) and 1.4 in [10] (setting [16]). Moreover, the fold change in [11] (setting [17]) was 0.951 (inactive) and 0.95 (inactive) and 0.866 (inactive); in [11] (setting [18]), 1.44 and 0.654 and 2.02. Further, the cell count was 9310 and 7910 and 11200 in test [11] (setting [19]); 9780 and 8320 and 12900 in [11] (setting [20]). Also, the z-score is -0.348 (inactive) in test [12] (setting [21]) and 0.0439 in test [12] (setting [22]). Further, in test [13], the remaining NAD is 10 nM (inactive). For the same compound, the log fold change Tl+ flux in the test with F380Y was -0.035 (inactive); in the test with F380Y/beta1, -0.00533 (inactive); in the test on F380Y/beta2Delta it was -0.0239 (inactive); in the test on F380Y/beta4, 0.0148 (inactive); in [14], 0.011 (inactive); in the test on R275C it was -0.000596 (inactive).
As to `CC(CN1c2ccccc2Sc2ccccc21)N(C)C` (stereo not drawn), the nuclear beta-catenin stimulation in [1] (at 10 µM) is 0% (inactive); in [1] (stimulation, at 2 µM), -0.4%. Further, the insulin secretion stimulation in test [2] was 7.9% (inactive). Also, the viability decrease in test [3] was 28.6% (inactive). The tube area decrease in [4] was 14.2% (inactive). Further, the GLP1 secretion stimulation in [5] is 5.7% (inactive). The inhibition of viability in test [6] is 76.9% (active). In addition, the viability decrease (inhibition) in test [7] was 110% (active); in test [8], 28.8% (inactive). Also, the inhibition in [9] was 7.15% (inactive). For the same compound, the red/green cell ratio (normalised) in [10] was 0.9 (inactive). The values for the normalised cell number in test [10] (setting [15]) and in test [10] (setting [16]) were 1.17 and 1.05, respectively. The z-score was -0.251 (inactive) and 0.0297 (inactive) and -0.48 (inactive) in [12] (setting [21]); -0.152 and -0.842 and 0.0934 in [12] (setting [22]). Moreover, the remaining NAD in test [13] was 10 nM (inactive). In addition, the log fold change Tl+ flux with F380Y was 0.2 (active); in the test on F380Y/beta1, 0.16 (active); in the test with F380Y/beta2Delta it was 0.393 (active); in the test on F380Y/beta4, 0.26 (active); in [14], -0.00524 (inactive); with R275C, -0.00748 (inactive).
On to `CC(N=C(NC#N)Nc1ccncc1)C(C)(C)C` (stereo not drawn), for which the nuclear beta-catenin stimulation in test [1] (at 10 µM) is -0.6% (inactive); in test [1] (stimulation, at 2 µM) it was -1.6%. Besides, the insulin secretion stimulation in [2] was 2.1% (inactive). The viability decrease in [3] is -8.9% (inactive). The tube area decrease in test [4] is -9.6% (inactive). Also, the GLP1 secretion stimulation in test [5] is -3.6% (inactive). Also, the inhibition of viability in test [6] was 12.1% (inactive). The viability decrease (inhibition) is -10.1% (inactive) in [7] and 5.8% (inactive) in test [8]. Also, the inhibition in [9] is -10.6% (inactive). Moreover, in test [10], the red/green cell ratio (normalised) is 1.42 (inactive). For the same compound, the normalised cell number in test [10] (setting [15]) was 1.21; in test [10] (setting [16]), 1.72. Moreover, the z-score is 0.121 (inactive) and 0.328 (inactive) in test [12] (setting [21]); -0.266 and 0.371 in test [12] (setting [22]). Also, in test [13], the remaining NAD was 10 nM (inactive). Besides, the log fold change Tl+ flux was -0.0323 (inactive) in the test with F380Y; 0.0184 (inactive) with F380Y/beta1; 0.0089 (inactive) in the test on F380Y/beta2Delta; 0.00227 (inactive) in the test on F380Y/beta4; -0.0269 (inactive) in test [14]; 0.000868 (inactive) with R275C.
For the compound `CCCNC(=O)NS(=O)(=O)c1ccc(Cl)cc1`, the nuclear beta-catenin stimulation in [1] (at 10 µM) is 4.6% (inactive); in [1] (stimulation, at 2 µM), 8.3%. Also, the insulin secretion stimulation in test [2] is 1.5% (inactive). Besides, in [3], the viability decrease is 4.6% (inactive). Also, the tube area decrease in test [4] is -1.2% (inactive). In addition, in test [5], the GLP1 secretion stimulation is 6.4% (inactive). The inhibition of viability in [6] is 2.7% (inactive). Also, the viability decrease (inhibition) was -4.3% (inactive) in test [7] and -8.8% (inactive) in test [8]. The inhibition in test [9] was 14.6% (inactive). For the same compound, the red/green cell ratio (normalised) in test [10] was 1.2 (inactive). Also, the values for the normalised cell number in test [10] (setting [15]) and in [10] (setting [16]) were 1.08 and 1.29, respectively. Also, the z-score in test [12] (setting [21]) was -0.244 (inactive) and -0.535 (inactive); in [12] (setting [22]), -0.188 and -0.232. For the same compound, in test [13], the remaining NAD is 10 nM (inactive). Further, the log fold change Tl+ flux with F380Y is -0.0312 (inactive); in the test on F380Y/beta1, 0.0557 (inactive); with F380Y/beta2Delta it was -0.00553 (inactive); in the test on F380Y/beta4 it was 0.0279 (inactive); in test [14], -0.0083 (inactive); in the test on R275C it was 0.0359 (inactive).
Consider `Nc1ccc(S(=O)(=O)c2ccc(N)cc2)cc1`, for which the nuclear beta-catenin stimulation in test [1] (at 10 µM) is -0.7% (inactive); in test [1] (stimulation, at 2 µM) it was -0.4%. In addition, in [2], the insulin secretion stimulation is -2.3% (inactive). Also, the viability decrease in test [3] was -8.05% (inactive). Also, in test [4], the tube area decrease was 8.8% (inactive). The GLP1 secretion stimulation in [5] is -1.2% (inactive). Further, in test [6], the inhibition of viability is 1.3% (inactive). Moreover, the viability decrease (inhibition) in test [7] is 59.5% (active); in test [8] it was 7.95% (inactive). Besides, in test [9], the inhibition is 14.4% (inactive). In test [10], the red/green cell ratio (normalised) is 1.31 (inactive). Also, the results for the normalised cell number in test [10] (setting [15]) and in test [10] (setting [16]) were 1.14 and 1.49, respectively. The fold change in test [11] (setting [17]) is 0.912 (inactive) and 0.897 (inactive) and 0.875 (inactive); in test [11] (setting [18]), 2.46 and 1.04 and 1.7. Moreover, the cell count in [11] (setting [19]) was 9830 and 8600 and 10200; in [11] (setting [20]), 10800 and 9580 and 11700. The z-score is 0.848 (inactive) in test [12] (setting [21]) and 0.158 in [12] (setting [22]). Moreover, the remaining NAD in test [13] was 10 nM (inactive). In addition, the log fold change Tl+ flux in the test on F380Y is 0.0363 (inactive); in the test with F380Y/beta1, -0.00845 (inactive); with F380Y/beta2Delta it was 0.0421 (inactive); in the test on F380Y/beta4, 0.0288 (inactive); in test [14] it was -0.0163 (inactive); in the test with R275C it was -0.00888 (inactive).

These data come from PubChem BioAssay.
